The record followed here is PubChem BioAssay (EPA / NIEHS).

“And” between values parts separate entries of the source, which are not always exact repeats. Identical values can stand only once. Results filed as inconclusive are left out. Some compounds were tested as several samples or in several runs, with calls that do not always agree. The source made the active and inactive calls. How the source made its calls: active means hit-call score of the fitted dose curve at least 0.9, where 1 is the maximum; inconclusive means response in the unintended direction; inactive means score below 0.9.

As a reminder, the AC50 is the midpoint of the concentration-response curve, whichever way the signal moves.

Chain of Estrogen receptor beta (Homo sapiens) (Q92731 whole entry, looked up, the tested form may be a part): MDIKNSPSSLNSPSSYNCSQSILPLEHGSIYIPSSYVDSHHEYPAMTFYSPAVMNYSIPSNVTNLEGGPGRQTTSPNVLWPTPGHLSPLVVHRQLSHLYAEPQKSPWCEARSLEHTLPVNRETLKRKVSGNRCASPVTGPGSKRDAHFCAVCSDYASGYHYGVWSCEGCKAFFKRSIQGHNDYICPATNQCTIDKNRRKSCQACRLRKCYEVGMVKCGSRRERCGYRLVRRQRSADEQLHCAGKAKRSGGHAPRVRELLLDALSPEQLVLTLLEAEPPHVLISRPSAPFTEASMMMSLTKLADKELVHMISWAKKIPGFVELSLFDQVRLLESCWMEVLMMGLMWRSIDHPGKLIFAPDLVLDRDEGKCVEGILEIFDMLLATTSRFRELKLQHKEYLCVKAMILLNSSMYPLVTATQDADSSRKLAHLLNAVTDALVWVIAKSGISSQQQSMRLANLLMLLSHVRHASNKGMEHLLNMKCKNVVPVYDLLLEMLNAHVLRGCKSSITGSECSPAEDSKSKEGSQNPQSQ

This assay concerns the target Estrogen receptor beta (Homo sapiens) (UniProt Q92731). Briefly: OT_ER_ERbERb_0480: Odyssey Thera (OT) 8-hour HEK293T Protein-Complementation Assay for Estrogen Receptor-beta/-beta Homodimer (AID 2283357). The method, then:
OT_ER_ERbERb_0480 is a cell-based assay that uses HEK293T, a human kidney cell line, with measurements taken at 8 hours after chemical dosing in a 384-well plate.OT_ER_ERbERb_0480 is one of one assay component(s) measured or calculated from the OT_ER_ERbERb_0480 assay. It is designed to make measurements of protein fragment complementation, a form of binding reporter, as detected with fluorescence intensity signals by Protein-fragment Complementation technology.Data from the assay component OT_ER_ERbERb_0480 was analyzed into 1 assay endpoint. This assay endpoint, OT_ER_ERbERb_0480, was analyzed in the positive analysis fitting direction relative to DMSO as the negative control and baseline of activity. Using a type of binding reporter, measures of receptor for gain-of-signal activity can be used to understand the binding at the pathway-level as they relate to the gene ESR2. Furthermore, this assay endpoint can be referred to as a primary readout, because the performed assay has only produced 1 assay endpoint. To generalize the intended target to other relatable targets, this assay endpoint is annotated to the nuclear receptor intended target family, where the subfamily is steroidal.
Protein-fragment complementation assay, or PCA, is a method for the identification and quantification of protein-protein interactions. In the PCA, the proteins of interest ("bait" and "prey") are each covalently linked to fragments of a third protein (e.g. DHFR, which acts as a "reporter"). Interaction between the bait and the prey proteins brings the fragments of the reporter protein in close proximity to allow them to form a functional reporter protein whose activity can be measured. The OT ER beta / ER beta assay is a homodimer PCA of the ligand binding domain (LBD; amino acids 310-547) of human ER beta stably expressed in HEK293T cells. […] Cells are fixed in 4 percent formaldehyde and stained with Draq5 (BioStatus) to identify cells prior to signal detection. Fluorescent signal in the basal state of the assay is very low and is primarily punctuate and cytoplasmic. Modulation of this assay is quantified as an increase in mean fluorescence intensity in the nucleus (for agonists) or in the nucleus and cytoplasm (antagonists) relative to vehicle controls, and can be quantified on a high content imaging device or a laser scanning cytometer. The latter instrument is favored for this assay because of the rapid mode of data acquisition, the ability to acquire data from the entire cell population in a well (as opposed to a fraction of the well on the high content devices) and the larger dynamic range typically achieved with this instrument. To assess sensitivity of the ER beta/ER beta LBD assay to ligand, cells were treated with the ER agonist 17- beta-estradiol (E2) in 10-point concentration- response format for 8 hours and monitored response on a laser scanning plate cytometer (Acumen eX3; TTP Lab Tech).
As for `Cc1ccc(N)c(N)c1`, the compound was classed as inactive.

On to `CN(C)c1ccc(C(=O)c2ccc(N(C)C)cc2)cc1`, for which the result was inactive.

In the case of `Nc1ccc(Oc2ccc(N)cc2)cc1`, the compound was classed as inactive.

`OCCCBr`: the compound was classed as inactive.

On to `COP(=S)(OC)SCN1C(=O)c2ccccc2C1=O`, for which the compound was classed as inactive.

Turning to `ClCCOCCCl`, the call was inactive.

`Nc1cc(Cl)cc(C(=O)O)c1Cl`: the call was inactive.

For the compound `C[C@]12C=CC3=C4CCC(=O)C=C4CC[C@H]3[C@@H]1CC[C@@H]2O`, the AC50 was 370 nM (active) and 12.5 µM (active); the compound was classed as inactive.

Consider `CN(C)C(=O)Nc1ccc(Cl)cc1`, for which the call was inactive.

Turning to `C[N+](C)(C)CC1CO1` (stereo not given), the result was inactive.

In the case of `CC(C)N(Cc1ccccc1)C(=O)C(C)(C)C`, the AC50 was 50 µM (active).

`CC(C)(OOC(C)(C)c1ccccc1)c1ccccc1`: the AC50 is 3.31 µM (active).

As for `O=[N+]([O-])c1ccc(Oc2ccc(Cl)cc2Cl)cc1`, the compound was called inactive.

For `c1ccc2c(c1)oc1ccccc12`, the call was inactive.

On to `ClC1=C(Cl)C2(Cl)C3C(Cl)C=CC3C1(Cl)C2(Cl)Cl` (stereo not given), for which the outcome was inactive.

Take `O=C(N[C@H](c1ccccc1)[C@@H]1CN2CCC1CC2)c1c(Cl)ccc(C(F)(F)F)c1Cl`: the compound was called inactive.

For `CCCCOC(=O)c1ccccc1C(=O)OCc1ccccc1`, the AC50 was 12.6 µM (active).

Take `N#CC(Br)Br`: the compound was classed as inactive.

For `CC(C)(C)OOC(=O)c1ccccc1`, the result was inactive.

Take `Cc1ccc([N+](=O)[O-])cc1`: the outcome was inactive.

For the compound `CC(C)(O)c1cnn2c(-c3ccc(F)c(-c4c(F)cccc4C#N)c3)cnc2n1`, the AC50 is 95.8 µM (active).

Turning to `CC(O)CCO` (stereo not given), the call was inactive.

With `COC(=O)c1ccccc1N`, the result was inactive.

As for `C=CCc1ccc2c(c1)OCO2`, the compound was classed as inactive.

Consider `Clc1ccc(C(c2ccc(Cl)cc2)C(Cl)(Cl)Cl)cc1`, for which the AC50 was 12.7 µM (active).

For `CO[C@@H]1[C@H](OC(=O)NC(=O)CCl)CC[C@]2(CO2)[C@H]1[C@@]1(C)O[C@@H]1CC=C(C)C`, the compound was classed as inactive.

Turning to `O=[N+]([O-])C(Br)(CO)CO`, the outcome was inactive.

`CN(C)c1ccccc1`: the compound was called inactive.

With `CC(C)COC(=O)c1ccccc1C(=O)OCC(C)C`, the AC50 is 25.9 µM (active).

Turning to `O=C1CCCO1`, the compound was classed as inactive.

For `Nc1ccc([N+](=O)[O-])cc1`, the compound was called inactive.

With `c1ccc(NNc2ccccc2)cc1`, the call was inactive.

In the case of `Clc1ccccc1Cl`, the call was inactive.

As for `c1ccc2c(c1)-c1cccc3cccc-2c13`, the AC50 was 37 µM (active).

For `Oc1ccc2ccc3cccc4ccc1c2c34`, the AC50 was 12.3 µM (active).

For `CCC(C)c1ccc(O)cc1` (stereo not given), the AC50 was 16.3 µM (active).

In the case of `[Cl-].[Cl-].[Hg+2]`, the outcome was inactive.

Consider `CCN(CC)CCO`, for which the result was inactive.

With `Nc1ccc(N=Nc2ccccc2)cc1`, the AC50 was 34.6 µM (active).
